Reference: the supplement of paper PMC10646978
± gives the standard deviation.

Tests used:
Settings in all cases: modulator concentration 10 µM
[1] = system: RAW-Dual (murine macrophage reporter line); assay: NF-kB reporter (SEAP) activity fold change vs agonist alone; higher = enhanced NF-kB activity
In short: (§1)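 RAW-Dual murine macrophage reporter cells were seeded at 50 000 per well in 384-well plates and pre-incubated 1 hour at 37 °C with compound pin-transferred to 10 μM final. After 1 hour, a PRR agonist was added and cells incubated overnight. Supernatant NF-κB (SEAP, QUANTI-Blue, 620 nm absorbance) and IRF (Lucia luciferase, QUANTI-Luc, luminescence) signals were divided by the mean agonist-only control on the same plate to give fold change. Two replicate plates were averaged, with errors by propagation.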

[2] = system: RAW-Dual (murine macrophage reporter line); assay: IRF reporter (Lucia luciferase) activity fold change vs agonist alone; higher = enhanced IRF activity
In short: as §1

[3] = system: RAW-Dual (murine macrophage reporter line); assay: viability score (confluency relative to resting cells, overnight) (fraction); higher = more viable, active = viable (0.7 or more)
In short: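 RAW-Dual macrophages in 384-well plates were incubated overnight with compound, final concentration 10 μM. Confluency images from IncuCyte were processed in IncuCyte software into two masks covering all imaged wells. The viability score is each well's confluency relative to resting cells, and a compound met the cutoff when both masks exceeded 70% of resting cells.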

[4] = agonist: CpG ODN 1826 0.5 ug/mL

Row | Compound | NF-kB reporter [1, 4] | NF-kB reporter ([1]; agonist: LPS 0.1 ug/mL) | NF-kB reporter ([1]; agonist: MPLA […]) | IRF reporter ([2]; agonist: 3'3'-cGAMP 10 ug/mL) | IRF reporter ([2]; agonist: LPS 0.1 ug/mL) | IRF reporter ([2]; agonist: MPLA […]) | viability score [3]
1 | CCOc1ccc2oc(-c3ccccc3)c(C(=O)N3CCN(C)CC3)c2c1 | 1.03 ± 0.052 | 1.09 ± 0.087 | 1.03 ± 0.05 | 1.05 ± 0.053 | 1.15 ± 0.13 | 1.26 ± 0.31 | 0.966 (active)
2 | Br.O=S(=O)(c1ccc(-c2csc(Nc3cccc4ccccc34)n2)cc1)N1CCOCC1 | 0.907 ± 0.077 | 1.01 ± 0.089 | 1 ± 0.061 | 0.769 ± 0.053 | 1.25 ± 0.08 | 1.12 ± 0.32 | 1 (active)
3 | O=c1cc(CO)occ1O | 0.97 ± 0.075 | 0.901 ± 0.076 | 1.06 ± 0.11 | 1.04 ± 0.041 | 1.28 ± 0.12 | 1.33 ± 0.19 | 1.03 (active)
4 | O=[N+]([O-])c1ccc(CSc2nc3cccnc3[nH]2)cc1 | 1.17 ± 0.19 | 0.949 ± 0.12 | 0.905 ± 0.077 | 0.935 ± 0.028 | 1.16 ± 0.12 | 1.22 ± 0.2 | 1.01 (active)
5 | O=C(CSc1nc(-c2ccccc2)c(-c2ccccc2)[nH]1)N1CCOCC1 | 1.05 ± 0.32 | 1.08 ± 0.16 | 1.05 ± 0.1 | 0.897 ± 0.032 | 1.28 ± 0.17 | 1.32 ± 0.17 | 0.996 (active)
6 | COC(=O)C1=C(C)NC(C)=C(C(=O)OCCN(C)Cc2ccccc2)C1c1cccc([N+](=O)[O-])c1 (stereo unspecified) | 0.317 ± 0.079 | 0.753 ± 0.06 | 0.72 ± 0.05 | 0.324 ± 0.028 | 1.14 ± 0.24 | 1.15 ± 0.12 | 0.982 (active)
7 | Cl.O=S(=O)(c1cccc2cnccc12)N1CCCNCC1 | 0.76 ± 0.1 | 1.01 ± 0.27 | 1.06 ± 0.06 | 0.825 ± 0.033 | 0.85 ± 0.15 | 0.558 ± 0.083 | 0.992 (active)
8 | OC(Cn1cncn1)(Cn1cncn1)c1ccc(F)cc1F | 0.875 ± 0.072 | 0.967 ± 0.066 | 1.05 ± 0.091 | 1.02 ± 0.052 | 1.46 ± 0.096 | 1.62 ± 0.18 | 0.988 (active)
9 | O=C(O)c1cc(O)ccc1O | 0.972 ± 0.11 | 1.03 ± 0.055 | 0.977 ± 0.023 | 1.03 ± 0.078 | 0.969 ± 0.032 | 0.932 ± 0.11 | 0.996 (active)
10 | Cc1ccc(OCCCOc2cccc3cccnc23)c(Cl)c1 | 0.808 ± 0.076 | 1.02 ± 0.056 | 0.877 ± 0.057 | 0.947 ± 0.077 | 1.32 ± 0.14 | 1.05 ± 0.076 | 1.01 (active)
11 | Cc1cc(OCC(O)Cn2cnc3ccccc32)ccc1Cl (stereo unspecified) | 1.05 ± 0.06 | 1.1 ± 0.084 | 1.14 ± 0.082 | 0.913 ± 0.035 | 0.9 ± 0.086 | 0.685 ± 0.12 | 0.906 (active)
12 | Cc1cccc(N(CC(=O)Nc2ccc3c(c2)OCO3)S(C)(=O)=O)c1 | 0.716 ± 0.06 | 0.934 ± 0.068 | 1 ± 0.098 | 0.784 ± 0.04 | 1.19 ± 0.071 | 1.22 ± 0.13 | 1.02 (active)
13 | COC(=O)C1=C(C)NC(=O)CC1c1c(F)cccc1Cl (stereo unspecified) | 0.986 ± 0.083 | 0.993 ± 0.087 | 0.975 ± 0.041 | 0.87 ± 0.032 | 1.03 ± 0.091 | 1.06 ± 0.14 | 0.995 (active)
